In PubChem BioAssay AID2781 (National Center for Advancing Translational Sciences (NCATS), 2010):
Active and inactive are the calls of the source.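 How the source made its calls: active means compound whose NMR saturation transfer difference test with menin is positive, showing direct binding to the protein; inactive means the rest.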

Molecular target: Menin (Homo sapiens) (UniProt O00255)
Assay: Confirmation of Inhibitors Targeting the Menin-MLL Interaction in MLL Related Leukemias: NMR spectroscopy to verify direct binding of compounds to menin
Conditions: purified menin, NMR STD binding, 100 uM
Text: qHTS Assay for Inhibitors Targeting the Menin-MLL Interaction in MLL Related Leukemias NIH Chemical Genomics Center [NCGC] NIH Molecular Libraries Probe Centers Network [MLPCN] MLPCN Grant: MH084875-01A1 Assay Submitter (PI): Jolanta Grembecka, Tomasz Cierpicki, University of Virginia Translocations of the MLL (Mixed Lineage Leukemia) gene are frequently found in human leukemias affecting both children and adults. Fusion of MLL to one of more than 60 genes results in generation of oncogenic proteins upregulating Hox genes, which are vital to blood cell development. Patients harboring fusion of the MLL gene suffer from aggressive leukemias and respond poorly to available therapies. All of the oncogenic fusion proteins have a preserved N-terminal fragment of MLL that has been identified to interact with menin. It has been recently discovered that association with menin is critical to the leukemogenic activity of the MLL fusion oncoproteins. Selective targeting of the menin-MLL interaction could provide an attractive therapeutic approach to develop novel drugs for MLL-related leukemias. Small molecules blocking the menin-MLL interaction should reverse the oncogenic potential of MLL fusion proteins. We have developed and optimized a fluorescence polarization-based assay for the identification of Menin-MLL inhibitors. The assay was run employing two different MLL-derived peptides. […]

Chain of Menin (Homo sapiens) (O00255 whole entry, looked up): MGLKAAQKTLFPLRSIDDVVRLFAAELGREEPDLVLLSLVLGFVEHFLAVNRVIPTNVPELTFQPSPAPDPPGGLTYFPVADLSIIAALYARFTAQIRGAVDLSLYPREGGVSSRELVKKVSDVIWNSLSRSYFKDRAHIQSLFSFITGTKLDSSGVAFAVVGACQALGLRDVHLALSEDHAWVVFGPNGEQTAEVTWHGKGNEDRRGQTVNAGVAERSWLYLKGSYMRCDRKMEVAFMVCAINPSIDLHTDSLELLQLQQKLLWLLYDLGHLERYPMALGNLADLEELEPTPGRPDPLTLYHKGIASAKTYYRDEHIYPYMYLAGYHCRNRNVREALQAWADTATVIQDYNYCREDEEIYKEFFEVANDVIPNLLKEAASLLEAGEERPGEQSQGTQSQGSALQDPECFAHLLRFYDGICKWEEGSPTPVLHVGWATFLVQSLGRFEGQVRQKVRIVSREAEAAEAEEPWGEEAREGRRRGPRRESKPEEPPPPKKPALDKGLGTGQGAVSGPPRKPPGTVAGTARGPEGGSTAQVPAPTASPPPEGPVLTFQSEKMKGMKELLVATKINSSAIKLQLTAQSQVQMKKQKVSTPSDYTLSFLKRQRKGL

c1cc2cc(c1)C[n+]1ccc(c3ccccc31)NCc1ccc(cc1)CNc1cc[n+](c3ccccc13)C2
outcome: inactive; negative

CCCCn1c(=O)c(C(=O)Nc2ccsc2C(=O)OC)c(O)c2ccccc21
outcome: inactive; negative
